Bioassay records deposited in PubChem by National Center for Advancing Translational Sciences (NCATS).
IL-2 act – qHTS of IL-2 Activators. IL-2 activation reporter assay, cell-based qHTS; stimulated with anti-CD3/CD4/CD28 beads; in transgenic mouse T cells. 360,000 compounds, 0.065% hits. activation, % (series mostly up to about 46 µM); in the data active = activation above about 50%; inconclusive = mostly about 30% to 49%; also: 0% is about no effect
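Quantitative HTS in unstimulated transgenic mouse T cells, with memory T cells as non-tolerant control and PMA/ionomycin as tolerance-bypass control. Compound pretreatment lasted 60 minutes before 18 h bead stimulation; EGFP/DsRed fluorescence read.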
miR-21 reporter – qHTS Assay for Modulators of miRNAs and/orActivators of miR-21; AID 2288, 2010; 340,000 tested, under 10 active; HeLa miR-21 FLuc reporter, luciferase, 48 h; Potency, µM (titrated, usually from 38.3 µM), without a hit: at the highest dose activity change, positive = activation, most hits filed as activators;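 also: % of control where 0% means no effect; miR-21 action dims this reporter so a rising signal means less miR-21 action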
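HeLa cells stably expressing CMV-driven firefly luciferase with a downstream miR-21 binding sequence, endogenously expressing miR-21, were treated with titrations (up to about 40uM final) for 48 hours at 37 degree Celsius. Luciferase luminescence was read after lysis.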
A549 viability – Nrf2 qHTS screen for inhibitors: counterscreen for cytotoxicity; A549 ARE-Fluc cells, CellTiter-Fluor viability, 18-24 h; Potency, µM (titrated, usually from 46 µM), inactives show top-dose activity change, negative = cytotoxicity, actives largely listed as inhibitors; 390,000 compounds, 0.16% hits; also: potency is read from the fitted curve at half-maximal effect; % is scaled to controls: 0 for no effect and ±100 for the full control effect
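A549 ARE-Fluc cells in 5% FBS OPTI-MEM, 5000 cells/well, rested 2 h then exposed to compounds in concentration-response for 18-24 h at 37 °C. Viability by CellTiter-Fluor fluorescence (Ex 405/Em 525) after 30 min; luciferase luminescence (BugLite, 15 min, RT) read afterwards.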
Nrf2 activator – qHTS of Nrf2 Activators; AREc32 ARE-luciferase reporter (MCF7-derived line), luminescence, 24 h; Potency, µM (top dose mostly 46.1 µM), for inactives: at the top dose activation, usual class: activators; 410,000 compounds, 0.31% hits; AID 624171, 2012; also: potency is read from the fitted curve at half-maximal effect; % of control where 0% means no effect; nearly all actives have a fitted effect of over 65% in size
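Quantitative high-throughput format: AREc32 reporter cells, 1000 per well, received compound by pin transfer and were incubated 24 hr at 37 deg C, 5% CO2, before Steady-Glo luminescence detection.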
ClpP mod – qHTS Assay for Activators of ClpP; ATP-dependent Clp protease proteolytic subunit (Bacillus subtilis (strain 168)), P80244; purified B. subtilis ClpP, FRET peptide cleavage, 20 min; Potency, µM (doses to about 57.5 µM), without a hit: at the highest dose activity change, negative = active; 340,000 compounds, 1.9% hits; AID 651965, 2013; active = well fitted falling curve with a large enough effect; inconclusive = small, poorly fitted or top-dose-only effect; inactive = no such curve, though single readings can be large or run the other way; also: potency is read from the fitted curve at half-maximal effect; the source files actives as falling curves though it sought activators and does not explain the sign; nearly all actives have a fitted effect of over 65% in size
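Buffer: 100 mM Tris/HCl pH8, 100 mM KCl, 0.05% low protease BSA, 2.5% glycerol, 0.01% Tween-20. ClpP 10 microg/mL final; 20 min RT; delta FRET normalized to ADEP and DMSO controls.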
Nrf2 block – Nrf2 qHTS screen for inhibitors | A549 ARE-Fluc reporter, luciferase luminescence, 18-24 h | Potency, µM (series often up to 46 µM), for the others: at the highest dose activity change, negative = inhibition, hits mostly inhibitors | 360,000 compounds, 2.1% hits; also: potency is read from the fitted curve at half-maximal effect; % is scaled to controls: 0 for no effect and ±100 for the full control effect; nearly all actives have a fitted effect of over 60% in size
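Nrf2 function is reported as luminescence of an ARE-controlled luciferase in A549 cells. Compounds were tested at several concentrations, and a CellTiter-Fluor read on the same wells flagged cytotoxicity.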
The depositor's hits bear a star; ? = inconclusive; . = not tested or not shown; [ ] = dose if it differs, or a comment. A selection: hits, their analogues and other compounds. The true share with any hit is near 3.7%. Unless noted, calls follow the shape of the dose curve; as a rule, active = well fitted curve in the direction sought with a large enough effect; inconclusive = small, poorly fitted or top-dose-only effect, or another doubt; inactive = no such curve, though single readings can be large; an effect the other way counts as inactive or inconclusive.

SMILES	IL-2 act	miR-21 reporter	A549 viability	Nrf2 activator	ClpP mod	Nrf2 block
Cc1c(Cl)cccc1NC(=O)C(=O)NCCc1csc(-c2cccc(F)c2)n1	.	0%	14%	-1%	-23%	.
O=C(c1cnc(N2CCN(c3ncccn3)CC2)c2ccccc12)N1CCN(c2ccccn2)CC1	1	?	-2%	0%	-7%	?
CC1CCc2[nH]c3ccc(C(=O)N(C)CC(=O)Nc4ccccc4Br)cc3c2C1 (centres undefined)	-1	.	?	4%	16µM*	?
O=C(c1ccc(CN2CCc3ccccc3C2)cc1)N1CCc2ccccc2C1	0	-4%	1%	0%	5%	.
CCOC(=O)c1ccc(NC(=O)CCc2nc(-c3ccc(Cl)cc3)no2)cc1	-1	16%	-11%	0%	4%	?
O=C(Nc1ccc(N2CCN(C(=O)c3ccc(Cl)cc3)CC2)cc1)c1ccc2c(c1)OCCO2	-1	17%	-11%	0%	-1%	6.5µM*
COc1cc(NC(=O)Cn2c(-c3ccccc3)cc(C(C)=O)c2C)cc(OC)c1	.	13%	0%	1%	0%	.
COC(=O)CN1C(=S)N(c2ccc(Cl)cc2)C(=O)C1CC(=O)Nc1ccccc1 (centres undefined)	-1	-2%	-9%	3%	13µM*	2%
CN(C(=O)c1cccs1)c1ccccc1C(=O)O	-1	-1%	0%	0%	20µM*	-1%
COCc1nnc(NC(=O)C2CC(=O)N(c3ccc(C)c(Cl)c3)C2)s1 (centres undefined)	-4	.	0%	0%	-17%	4%
Cc1ccc(C(=O)C=CC=Cc2ccccc2)cc1	-1	.	.	23%	-1%	.
COc1ccc(N2CCN(C(=O)CCc3ccc(S(=O)(=O)NCC(C)C)cc3)CC2)cc1	0	17%	-24%	3%	25µM*	26µM*
CCN(CC)C(=O)[C@H]1CC(CC(=O)NCC23CC4CC(CC(C4)C2)C3)C(=O)N2CCc3c([nH]c4ccc(OC)cc34)[C@]12C (some centres undefined)	-1	.	-7%	5%	0%	23µM*
COc1ccc(C2(c3ccc(OC(C)=O)cc3OC(C)=O)CC(c3ccccc3)NC(=S)N2)cc1 (centres undefined)	1	1%	?	6%	3%	21µM*
O=c1c2sccc2n(Cc2cc(=O)n3ccccc3n2)c(=O)n1-c1cccc(C(F)(F)F)c1	.	-9%	-8%	4%	4%	-11%
COc1ccc(NC(=O)CCn2cccn2)cc1OC	.	-2%	9%	0%	0%	.
COc1ccc(CCNC(=O)Cc2c(C)c3c(cc(C)c4c(C)c(C)oc43)oc2=O)cc1	.	5%	5%	0%	?	2%
CCCCCC(=O)NNC(=S)NC(=O)c1ccccc1[N+](=O)[O-]	2	-1%	?	0%	.	23µM*
CNc1c2cccc(C)c2nc2c(C(=O)NCCN(C)C)cccc12	0	.	4.6µM*	-2%	1%	1.5µM*
O=[S+]([O-])(/C=C/c1nc(Nc2cc(F)cc(F)c2)c2ncn(CC(F)F)c2n1)c1ccccc1	.	.	-8%	.	.	-14%
COc1cc2nc(C3CCC3)nc(N3CCN(c4ccccc4OC)CC3)c2cc1OC	-1	2%	?	-2%	-3%	18µM*
OC(c1ccccc1)(c1ccccc1)c1cnc2ccccn12	.	.	-3%	.	.	-14%
COc1ccc(CN(Cc2ccccc2)C(=O)c2ccc(OC)cc2O)cc1	.	.	-4%	.	.	3%
Cc1c(Cl)cccc1-n1ncc(C(=O)Nc2ccc(F)cc2F)c1C1CCN(C(=O)OC(C)(C)C)CC1	.	?	-11%	1%	-1%	26µM*
CC(=O)Nc1ccccc1OCc1cc(=O)n2c(C)csc2n1	.	-2%	-3%	0%	1%	-10%
SMILES	IL-2 act	miR-21 reporter	A549 viability	Nrf2 activator	ClpP mod	Nrf2 block
CCOC(=O)c1c(C)oc2nc(C)nc(NCCc3ccc(SC)cc3)c12	.	-6%	18%	3%	-4%	?
Cc1cc(C)cc(C(=O)C[n+]2cccc(Br)c2)c1	.	.	.	.	-1%	.
COCCNc1nc(-c2ccccc2F)c2sc(-c3ccccc3)cc2n1	0	.	.	6%	32µM*	.
Cc1cc(C)nc(NC(=O)/C=C/c2cccs2)c1	0	-29%	-6%	21%	0%	10%
Cc1c(NS(=O)(=O)c2ccc3c(c2)OCCO3)cccc1-c1nc2cccnc2s1	-2	7%	-11%	0%	0%	21µM*
CCOc1ccc(-n2cc(-c3ccccc3)c3c(NCCc4ccccc4)ncnc32)cc1	.	-9%	1%	1%	25µM*	.
COc1ccc(S(=O)(=O)Nc2cc3c(cc2NCc2ccccc2)n(C)c(=O)n3C)cc1	.	-50%	-4%	11µM*	4%	-9%
COc1ccc(-n2c3c(cc(-c4nc(-c5ccc(Cl)cc5)cs4)c2=O)C(=O)CC(C)(C)C3)cc1	.	-16%	-5%	-1%	?	16%
CC(=O)c1ccc(NC(=O)c2ccc(-c3nc(CSc4ccc(C)cc4)c(C)o3)cc2)cc1	.	7%	-12%	1%	-1%	?
Cc1ccc2[nH]c(=O)c(-c3noc(C(C)C)n3)cc2c1	-3	-21%	-2%	0%	5%	-8%
CSCCC(NC(=O)c1occc1C)C(=O)O (centres undefined)	0	-10%	3%	0%	25µM*	7%
Cc1nc(N2CCCC2)ncc1C(=O)Nc1ccccc1	.	1%	9%	0%	?	.
CCOC(=O)C1=C(C)NC(=O)NC1c1ccc(Br)o1 (centres undefined)	-3	4%	-1%	0%	2%	5%
O=C(O)Cc1nnc(-c2cc3ccccc3[nH]2)s1	.	.	-1%	.	.	?
